# Screens as filed in PubChem.
# An excerpt weighted towards active compounds, which were near 6.3% of everything screened.
# Gal4-VP16 FLuc = VP16 counterscreen qHTS for inhibitors of ROR gamma transcriptional activity; Drosophila S2 Gal4-VP16 UAS-luciferase, luminescence, 20 h; Potency, µM (titrated, usually from 53.6 µM), usual class: inhibitors; hit rate 3.5% among 310,000;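 note: Gal4-VP16 expression switched on by copper sulfate through the metallothionein promoter; nearly all actives have a fitted effect of over 50% in size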
# ATXN2 expr inh = Primary qHTS for Inhibitors of ATXN expression; HEK-293 ATXN2-luciferase reporter, luminescence, 24 h; Potency, µM (series often up to 57 µM), most hits filed as inhibitors; hit rate 0.72% among 360,000; AID 1745845, 2022; note: nearly all actives have a fitted effect of over 55% in size
#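 qHTS (up to 57 uM final) was run with 24 h compound exposure of reporter cells at 37 °C. Each well was multiplexed: SteadyGlo luminescence measured ATXN2-luciferase expression after a fluorogenic Gly-Phe-AFC viability readout (25 uM final).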
# HepG2 viability = qHTS for Inhibitors of TGF-b: Cytotox Counterscreen | HepG2 CAGA-GFP viability, ATP luminescence, 18 h | Potency, µM (top dose mostly 46.1 µM), most hits filed as cytotoxic | hit rate 0.76% among 410,000 | AID 588856, 2011
#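 HepG2 CAGA-GFP cells (1000/well, DMEM with 1% FBS) received compound, then TGF-beta at 500 pg/mL final, and were incubated 18 hours at 37 degrees C. Viability was read by CellTiter-Glo luminescence. Media-only wells were set as complete cell-killing and DMSO as no toxicity.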
# TGFb SMAD3 inh = qHTS for Inhibitors of TGF-b. HepG2 CAGA-GFP TGF-b/SMAD3 reporter, GFP fluorescence, 18 h; TGF-beta stimulated, 500 pg/mL final. Potency, µM (highest dose often 46.1 µM), hits mostly inhibitors. hit rate 1.2% among 410,000. AID 588855, 2011; note: nearly all actives have a fitted effect of over 65% in size
#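 HEPG2 CAGA-GFP, 1000 cells/well; 2 h settle, 37 C; cpd via pin tool; TGF-b 500 pg/mL final; 18 h, 37 C; GFP imaging ex488/em500-530; %Activity normalised to -TGF-b and +DMSO controls; CRC fit, curve class.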
# RORg inh = qHTS for inhibitors of ROR gamma transcriptional activity. Nuclear receptor ROR-gamma (Mus musculus), P51450. Drosophila S2 Gal4-RORgamma UAS-luciferase reporter, 20 h. Potency, µM (series often up to 53.6 µM), usual class: inhibitors. hit rate 5.4% among 310,000. AID 2551, 2010; note: nearly all actives have a fitted effect of over 60% in size
# Target sequence (P51450 whole entry, looked up, the tested form may be a part): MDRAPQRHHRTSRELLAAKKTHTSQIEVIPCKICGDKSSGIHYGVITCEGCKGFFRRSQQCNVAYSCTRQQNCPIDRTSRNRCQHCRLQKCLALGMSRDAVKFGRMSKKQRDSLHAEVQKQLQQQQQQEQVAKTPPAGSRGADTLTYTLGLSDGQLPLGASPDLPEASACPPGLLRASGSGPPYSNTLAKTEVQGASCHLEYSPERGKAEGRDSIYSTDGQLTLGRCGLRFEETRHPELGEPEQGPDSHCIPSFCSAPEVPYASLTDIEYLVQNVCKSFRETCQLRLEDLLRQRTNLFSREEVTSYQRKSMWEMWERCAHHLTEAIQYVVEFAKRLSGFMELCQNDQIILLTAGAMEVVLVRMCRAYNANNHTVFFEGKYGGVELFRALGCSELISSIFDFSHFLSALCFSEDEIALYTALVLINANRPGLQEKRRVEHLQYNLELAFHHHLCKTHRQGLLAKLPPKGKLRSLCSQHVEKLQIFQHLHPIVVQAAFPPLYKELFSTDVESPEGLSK
#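 A Gal4/UAS one-hybrid system in insect cells: metallothionein-promoter Gal4–ROR gamma fusion plus Photinus luciferase reporter. Copper sulfate 700 uM final, 20 hr ambient incubation, luminescent detection after 10 min with reagent.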
# ATXN viability = Viability Counterscreen for Primary qHTS for Inhibitors of ATXN expression; S2 cells (HEK-293 line with an ATXN2-luciferase reporter) viability, CellTiter-Fluor protease fluorescence, 24 h; Potency, µM (highest dose often 56.7 µM), usual class: cytotoxic; hit rate 0.49% among 400,000; AID 651635, 2014; note: nearly all actives have a fitted effect of over 40% in size
# A number is an active result; i = inactive; ? = inconclusive; nt = no result given; [ ] = another dose, or the depositor's remark. Calls come from the whole dose curve; as a rule, active = well fitted curve in the direction sought with a large enough effect; inconclusive = small, poorly fitted or top-dose-only effect, or another doubt; inactive = no such curve, though single readings can be large; an effect the other way counts as inactive or inconclusive.
SMILES,Gal4-VP16 FLuc,ATXN2 expr inh,HepG2 viability,TGFb SMAD3 inh,RORg inh,ATXN viability
O=C(CN1C(=O)C2CC=CCC2C1=O)OCC(=O)c1ccc(Cl)c([N+](=O)[O-])c1 (centres undefined),35.5µM,i,i,i,i,i
Cc1ccc(NC(=O)C(=O)NCc2ccc(Cl)cc2)cc1,nt,i,i,i,nt,i
COc1ccccc1-c1ccnc(-n2ncc(C(=O)NC3CCCN(Cc4ccccc4)C3)c2C)n1 (centres undefined),nt,nt,nt,nt,nt,i
COc1ccc2c(c1)-c1c(ssc1=S)C(C)(C)N2S(=O)(=O)c1ccc(C)cc1,i,i,i,i,8.9µM,?
CC(O)CN1C(=O)C(CC(=O)Nc2ccc(Cl)cc2)SC1=Nc1ccccc1 (centres undefined),i,?,i,11.2µM,i,?
Cc1ccc(N=C2C(=O)Nc3ccccc32)cc1,i,nt,i,i,i,?
O=C(Cn1nc2ccccc2n1)N/N=C/c1cc([N+](=O)[O-])ccc1O,1.4µM,20µM,i,i,?,?
CCc1nnc(NC(=O)CSc2nnc(-c3ccco3)o2)s1,?,i,i,i,11µM,i
CCCCOc1ccc(C(=O)NC(=S)Nc2ccc(CN3CCOCC3)cc2)cc1,i,i,i,i,?,i
COc1ccc(Cl)cc1NC(=O)CCc1ccccc1,i,i,i,i,i,i
Cc1nc(NCc2cnn(C)c2C)sc1-c1ccn(CC2COc3ccccc3O2)n1 (centres undefined),nt,nt,nt,nt,nt,i
CCOC(=O)c1cc2c(=O)n3ccccc3nc2n(CCOC)c1=NC(=O)c1c(-c2ccccc2Cl)noc1C,nt,i,i,i,nt,?
Oc1ccc(/C=N\Nc2nncc(-c3ccccc3)n2)cc1,?,i,i,?,i,i
C#CCOCCOCCOCCNc1nc(N2CCN(C(=O)CCCCCCCCCCNC(=O)[C@H]([C@@H](C)CC)n3cc(CCCCCN)nn3)CC2)nc(N2CCN(C(=O)CCCCCCCCCCNC(=O)[C@H](CCCCN)n3cc(CCCC(=O)O)nn3)CC2)n1,nt,?,i,7.08µM,nt,?
CO[C@H]1COC(=O)[C@@H](C)COC(=O)[C@@H](OCc2ccccc2)/C=C\[C@@H]1C,i[10 µM],nt,nt,nt,i[10 µM],nt
CCCCNC(=S)NNC(=O)c1ccoc1C,i,i,i,i,8.91µM,i
CCOc1cc(C(=S)N2CCOCC2)ccc1OS(=O)(=O)c1ccc(C)cc1,i,i,i,i,i,i
Cn1cccc1/C=N/NC(=O)c1sc2ccccc2c1Cl,3.2µM,i,i,i,0.45µM,i
CCc1ccc(OCC(=O)NC(NC(=S)Nc2ccccc2C)C(Cl)(Cl)Cl)cc1 (centres undefined),5.01µM,?,i,?,6.31µM,?
COc1ccccc1N1CCN(Cc2ccc(O)c3ncccc23)CC1,?,3.5µM,i,?,0.5µM,?
Cc1ccc(CN2CCc3nnc(C(C)NC(=O)c4cc(F)ccc4F)n3CC2)o1 (centres undefined),nt,nt,nt,nt,nt,i
COc1ccc(Cn2c(SCc3ccc(C(=O)NC4CCCCC4)cc3)nc3ccncc32)cc1,nt,?,i,13µM,nt,i
O=C(CC1CCCC1)Nc1nc2ccccc2[nH]1,?,i,i,?,8.9µM,i
CCc1nnc(NC(=O)c2nc(S(=O)(=O)Cc3cccc(C)c3)ncc2Cl)s1,7.9µM,?,22µM,11µM,13µM,?
O=C(NCCc1ccccn1)C1CC12CCN(C(=O)c1ccc(F)cc1Cl)CC2 (centres undefined),nt,nt,nt,nt,nt,i
SMILES,Gal4-VP16 FLuc,ATXN2 expr inh,HepG2 viability,TGFb SMAD3 inh,RORg inh,ATXN viability
CC1=C(C(=O)N2CCOCC2)CC(CC(=O)NCC2CCCCC2)C(=O)N1Cc1ccc(C(C)(C)C)cc1 (centres undefined),nt,i,i,i,nt,?
Cc1ccc(NC(=O)C2CCCN2S(=O)(=O)c2cccc3nsnc23)c(Br)c1 (centres undefined),nt,i,i,i,nt,?
O=C1Nc2ccccc2/C1=C/C(=O)c1cccs1,?,?,14µM,?,?,?
Cc1ccc(S(=O)(=O)NCCc2csc(-c3ccc(Cl)cc3)n2)cc1,nt,?,i,11.2µM,nt,i
C=C(C)CN(CC)c1nc(N)c2c(N)nc3c(c2c1C#N)CC(=O)N3C12CC3CC(CC(C3)C1)C2,i,i,i,i,i,i
CC(C)CC(NC(=O)OCc1ccccc1)C(=O)NC(Cc1ccccc1)C(=O)CCl (centres undefined),nt,?,i,10µM,nt,nt
Cn1c(/C=N/O)nc2ccccc21,i,i,i,i,i,i
CCc1ccc(OCC(=O)NC(NC(=S)Nc2ccccc2)C(Cl)(Cl)Cl)cc1 (centres undefined),12.6µM,?,11.2µM,?,?,i
CC12CCC3C(CCC4CC(O)CCC43C)C1CC=C2c1ccccc1 (centres undefined),i,nt,nt,nt,i,nt
FC(F)(F)c1cccc(NC(=S)N(CCCN2CCCC2)Cc2cccn2Cc2ccc(Cl)cc2)c1,?,16µM,13µM,?,14µM,28µM
CC(=O)N1CCc2c(sc(NC(=O)Cc3ccc(F)cc3)c2C(N)=O)C1,i,nt,11µM,i,i,i
Cc1ccc(-c2cc(C(=O)N/N=C/c3c[nH]c4ccccc34)n[nH]2)o1,i,nt,i,i,?,?
Cc1oc2c(cc(NS(=O)(=O)c3ccc(C(C)C)cc3)c3ccccc32)c1C(=O)O,i,i,i,i,i,i
CN1CCCN(C(=O)[C@@H]2C[C@@H](Sc3nc4ccccc4[nH]3)CN2Cc2ccc(-c3ccccc3)cc2)CC1,nt,nt,nt,nt,nt,i
CCOC(=O)c1c(NC(=O)/C=C/C(=O)O)sc(C)c1-c1ccc(C)c(C)c1,i,nt,i,?,10µM,i
O=Cc1cc2c3c(c1)CCCN3CCC2,nt,nt,i,i,nt,nt
C=CCn1c(C2CCCCC2)n[nH]c1=S,?,i,i,i,3.98µM,i
Cc1nc2sc(-c3ccccc3)cc2c(=O)n1N,?,nt,i,i,7.1µM,i
CC1=NN(C(=O)c2csc(C(C)C)c2)C(O)(C(F)(F)F)C1 (centres undefined),4.5µM,i,i,?,5µM,i
Cc1ccc(-c2nc3sc(C(N)=O)c(N)c3c3c2CCCC3)cc1,i,i,i,?,i,i
O=C(NCc1ccncc1)c1csc([C@@H]2O[C@H](CO)[C@@H](O)[C@H]2O)n1,nt,i,i,i,nt,i
CN(N=O)c1ccc(/C=C2\C=Cc3ccccc32)cc1,nt,nt,i,i,nt,nt
CN(C)S(=O)(=O)c1cccc(-c2nn(-c3ccccc3)cc2/C=C2\SC(=S)NC2=O)c1,?,i,i,12.6µM,12.6µM,i
COc1ccccc1NC(=S)Nc1ccccc1F,?,i,i,i,?,i
COc1ccc(C(=O)/C=C2/C(=O)Nc3ccccc32)c(OC)c1,?,i,10µM,13µM,?,i
